Bioassay records from PubChem.
CDK5 inh: inhibitors of human CDK5/p35 kinase | 330,000 compounds, 0.01% hits | inhibition, % at 10 µM | Recombinant CDK5/p35, ADP-Glo luminescence, 60 min;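 active = highest replicate inhibition of at least 50% and at least 75% of replicates reaching 50%; inconclusive = only one of the two criteria met; inactive = both criteria failed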;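 also: plate controls were DMSO neutral control for no effect and GW8510 at 10 µM for full effect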
CASP6 VEID inh: blocks human caspase-6 cleavage activity; inhibition, % at 12.5 µM; AID 686996; purified caspase-6, Z-VEID-R110 cleavage fluorescence; 350,000 compounds, 0.53% hits;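 active = mean inhibition across replicates at least about 35%, with every replicate also reaching that limit, limit read from the data; inconclusive = only one of the two criteria met; inactive = neither criterion met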;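 also: 0% = median of neutral control wells and 100% = no fluorescence left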
Target sequence (P55212 24-179 limits assumed): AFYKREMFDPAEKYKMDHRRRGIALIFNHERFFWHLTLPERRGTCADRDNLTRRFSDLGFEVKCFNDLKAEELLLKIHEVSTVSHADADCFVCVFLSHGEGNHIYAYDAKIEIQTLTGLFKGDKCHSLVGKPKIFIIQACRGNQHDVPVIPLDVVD
Target sequence (P55212 194-293 limits assumed): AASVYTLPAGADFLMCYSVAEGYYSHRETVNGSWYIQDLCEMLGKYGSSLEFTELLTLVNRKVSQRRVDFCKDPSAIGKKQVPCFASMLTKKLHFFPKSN
NSD2 HMT inh: inhibitors of human histone methyltransferase NSD2; O96028; NSD2 peptide methylation, AlphaScreen, 120 min; inhibition, % at 12.5 µM; 310,000 compounds, 0.54% hits; AID 743445; in the data active = inhibition above about 50%
Mot1-301 SUMO: inhibitors of SUMOylation pathway: yeast Mot1-301 growth rescue; S. cerevisiae Mot1-301 growth rescue, ATP luminescence, 38.5C; percent above DMSO median, 100 means doubled; 320,000 compounds, 1% hits; growth rescue, % at 18.8 µM;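 active = every valid replicate shows activation above 250% relative to neutral control wells; inactive = the rest, any valid replicate at or below 250%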;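 also: OY570 slx delta 5 strain wells were the positive control but not used for scaling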
ALR H2O2 inh: human ALR oxidase inhibition via reduced H2O2 | 290,000 compounds, 3.8% hits | purified ALR, DTT oxidation, H2O2 HRP-luminol luminescence | P55789 | inhibition, % (test concentration not listed);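 active = mean replicate inhibition above about 79%, with every replicate also reaching it, limit read from the data; inconclusive = only one of the two criteria met; inactive = mean below limit and not every replicate reaching it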
Target sequence (P55789 whole entry, looked up): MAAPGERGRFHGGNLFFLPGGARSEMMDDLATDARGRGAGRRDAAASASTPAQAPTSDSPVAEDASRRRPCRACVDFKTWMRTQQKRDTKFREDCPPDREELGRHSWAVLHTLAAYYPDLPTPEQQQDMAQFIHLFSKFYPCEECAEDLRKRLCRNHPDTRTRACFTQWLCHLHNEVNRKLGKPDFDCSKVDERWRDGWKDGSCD
N-glyco inh: N-linked glycosylation inhibition | D54 ERlucT glycosylation luciferase reporter, 24 h; percent of 100 nM tunicamycin response | reporter increase, % at 12.5 µM | 360,000 compounds, 0.23% hits | AID 588692;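 active = mean luciferase reporter signal, scaled so untreated is 0 and the glycosylation-blocking control 100, at or above a set limit in every replicate; inconclusive = mean reaches the limit but not every replicate does; inactive = mean below the limit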;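 also: luciferase carries N-glycosylation sites so blocking glycosylation raises the light; 0% = median of neutral control wells and 100% = median of 100 nM tunicamycin wells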
Numbers without * were called inactive; ? = inconclusive; . = not tested or not shown. In the library only some 3.9% were active in any assay of this set; here they are far more common.

SMILES	CDK5 inh	CASP6 VEID inh	NSD2 HMT inh	Mot1-301 SUMO	ALR H2O2 inh	N-glyco inh
Cc1ccc(/C=C2\C(=O)NC(=S)N(c3ccc(F)cc3)C2=O)s1	1	31	.	4	15	2
COc1ccccc1-n1c(O)c(/C=N/NC(=S)Nc2ccccc2)c(=O)[nH]c1=S	-5	6	-2	3	92*	0
O=C(Cc1ccccn1)N1CCCCN2[C@@H](CO)[C@@H](c3ccc(-c4ccc(F)cc4)cc3)[C@@H]2C1	.	3	.	.	.	.
CSC(=Nc1ccccc1)c1c(O)n(C)c(=O)n(C)c1=O	0	3	10	-7	-4	2
CC12CC[C@H]3[C@@H](CCC4(O)C[C@H](O)CCC34/C=N/NC(=O)c3ccc(O)cc3)C1(O)CCC2C1=CC(=O)OC1 (stereo partly specified)	-3	-2	-1	10	5	0
Cc1ccccc1-n1c(O)c(C=Nc2ccc3c(c2)OCO3)c(=O)[nH]c1=O	-3	.	1	-3	-16	1
COc1c(C=C2C(=O)NC(=O)NC2=O)c(CCN(C)C(=O)c2ccccc2)cc2c1OCO2	1	0	.	-2	96*	1
C=CCN1C(=O)/C(=C/c2cccs2)C(=O)NC1=S	1	.	12	17	96*	2
CN(C)[C@@H]1C(=O)C(C(N)=O)=C(O)[C@@]2(O)C(=O)C3=C(O)c4c(O)cccc4[C@@](C)(O)[C@H]3[C@H](O)[C@@H]12	-3	69*	.	-8	-21	0
O=C1NC(=O)N(c2ccccc2F)C(=O)/C1=C/c1ccc(Sc2nc3ccccc3[nH]2)o1	-1	60*	87*	-13	98*	2
O=C(O)[C@@H]1[C@@H](CO)[C@@H]2Cn3c(ccc(-c4ccncc4)c3=O)[C@H]1N2C(=O)C1CCCC1	.	1	.	.	.	.
COc1cc2c(cc1OC)-c1c3c(cc4c1[C@@H](C2)N(C)CC4)OCO3	1	48*	.	-10	-38	?
C=CCN1C(=O)NC(=O)/C(=C\c2ccc(-c3ccccc3[N+](=O)[O-])o2)C1=O	-1	11	4	3	98*	5
COc1ccc(-n2c(/C=C/c3ccc(O)c(OC)c3)nc3ccccc3c2=O)cc1	-1	4	-5	10	12	-3
CC(N)Cc1ccc(O)cc1 (stereo unspecified)	.	-7	.	.	.	.
O=C(COC(=O)c1ccc(O)cc1)Nc1ccc(Cl)cc1C(=O)c1ccccc1	0	8	3	-12	96*	-3
COCCCNC(=O)Cn1cc(/C=C2\C(=O)NC(=O)N(c3ccccc3F)C2=O)c2ccccc21	3	.	5	136	2	5
Cc1cc(C)cc(N2C(=O)NC(=O)/C(=C\c3cccn3-c3ccc(Cl)cc3)C2=O)c1	1	.	9	60	98*	3
O=C(Cc1ccccc1)N1CCCCN2[C@H](C1)[C@H](c1ccc(C#Cc3ccccc3)cc1)[C@@H]2CO	.	3	.	.	.	.
CCn1c(O)c(/C=N/NC(=O)c2ccccc2)c(=O)[nH]c1=S	0	-4	1	-11	7	4
COc1ccc(/C=C2/C(=O)N(Cc3ccco3)C(=O)N(C(C)C)C2=O)cc1	-12	78*	.	40	15	0
COC(=O)[C@@H]1[C@@H](CO)[C@@H]2Cn3c(ccc(-c4cccc(OC)c4)c3=O)[C@H]1N2C(=O)c1ccccc1F	.	-3	.	.	.	.
C/C=C/c1ccc(C2[C@@H]3CN(Cc4cccnc4)C[C@H]2N3)cc1 (stereo partly specified)	.	0	.	.	.	.
CN(C)c1ccc(NC(=O)CN2C(=O)CN=C(c3ccccc3)c3ccccc32)cc1	0	.	32	7	99*	-2
CCN1CCN(c2ccc(N)c(C)c2)CC1	2	.	27	8	96*	0
SMILES	CDK5 inh	CASP6 VEID inh	NSD2 HMT inh	Mot1-301 SUMO	ALR H2O2 inh	N-glyco inh
COC(=O)[C@@H]1[C@@H](CO)[C@@H]2Cn3c(ccc(C4=CCCCC4)c3=O)[C@H]1N2Cc1ccccc1OC	.	1	.	.	.	.
CCNc1ccc(P(=S)(N(C)C)N(C)C)cc1	1	-1	-3	8	99*	1
CC(C)OCCCNC(=O)c1c(N)n(CC2CCCO2)c2nc3ccccc3nc12 (stereo unspecified)	1	55*	99*	12	30	3
Nc1ccc2c(c1)Cc1ccccc1-2	4	.	5	0	99*	1
Cc1ccccc1-c1nc(CS(=O)CC(=O)N2CCC3(CC2)OCCO3)c(C)o1 (stereo unspecified)	0	.	0	-10	100*	2
COc1cc(CN2CC=C(c3ccc(F)cc3)CC2)cc(OC)c1	-1	-1	.	2	-2	0
O=C(O)CCn1cc(C=C2C(=O)NC(=S)NC2=O)c(-c2cc3ccccc3oc2=O)n1	-3	15	26	.	.	1
O=C(O)c1ccc(-n2c(O)c(/C=C3\C=Nc4ccccc43)c(=O)[nH]c2=O)cc1	1	-11	4	-18	98*	0
CCCNC(=O)[C@H]1[C@H](CO)[C@H]2Cn3c(cccc3=O)[C@H]2N1C	.	1	.	.	.	.
Cc1ccc(NC(=O)CN2C(=O)CN=C(c3ccccc3)c3cc(Cl)ccc32)cc1	0	7	.	.	.	0
C=CCN1C(=O)NC(=O)/C(=C/c2cc3c4c(c2)CCCN4CCC3)C1=O	2	1	4	-7	99*	-1
CCCN1[C@@H]2Cn3c(ccc(-c4cccc(OC)c4)c3=O)[C@H]1[C@@H](C(=O)OC)[C@@H]2CO	.	0	.	.	.	.
O=c1c2ccccc2[nH]c(=S)n1-c1ccc2c(c1)OCO2	1	.	0	-6	59	1
COCCNC(=O)Cn1cc(/C=C2\C(=O)NC(=O)N(c3ccccc3F)C2=O)c2ccccc21	-1	6	12	-7	-1	5
COc1ccc(C#Cc2ccc([C@@H]3[C@@H](CO)N4CCCCN(C(=O)Cc5ccccc5)C[C@@H]34)cc2)cc1	.	1	.	.	.	.
COC(=O)[C@H]1[C@H](CO)[C@H]2Cn3c(ccc(-c4ccncc4)c3=O)[C@@H]1N2S(=O)(=O)c1ccccc1F	.	1	.	.	.	.
O=C(N1CCCCCC1)N1CC1	-1	-1	-1	.	.	-1
C=CCN1CCc2cccc3c2[C@H]1Cc1ccc(O)c(O)c1-3	1	0	30	-22	99*	-1
N/C(=N\N=C\c1ccc(O)cc1O)N[N+](=O)[O-]	0	.	-1	1	20	1
COC(=O)[C@@H]1N[C@@H]2c3ccc(C4=CCCC4)c(=O)n3C[C@@H]2[C@H]1CO	.	0	.	.	.	.
CCOC(=O)c1cc(CC)sc1/N=C/c1c(O)[nH]c(=S)[nH]c1=O	1	.	3	-4	98*	0
Cc1ccccc1-c1ccc([C@H]2[C@@H](CO)N3CCCCN(C(=O)Cc4ccccn4)C[C@H]23)cc1	.	0	.	.	.	.
